Assay outcomes (PubChem BioAssay)
PrPC surface inh: inhibitors of human cell surface prion protein PrPC, primary screen, cell-based, TR-FRET. Major prion protein (Homo sapiens), P04156. TR-FRET read-out. inhibition, % at 13.8 µM. 370,000 tested, 0.43% active. AID 720596, 2013; in the data active = inhibition above about 24%
PrP UTR inh: inhibition of PrP 5' UTR reporter expression | cell-based PrP 5' UTR mRNA reporter, plate reader | inhibition, % (concentration not given with the values) | 340,000 tested, 0.35% active | AID 488862, 2010; in the data active = inhibition above about 52%
BJeLR lethal: MLPCN primary cell-based screen for lethality selective to Ras in HRASV12 cells; inhibition, % (no concentration beside the values); BJeLR (HRASV12) viability, CellTiter-Glo ATP luminescence, 48 h; 300,000 tested, 0.17% active; in the data active = inhibition above about 50%
Mtb hypoxia rep: PubChem AID 1159583 | M. tuberculosis hypoxia-regulated fluorescent reporter, fluorescence | fluorescence inhibition, % (no concentration beside the values) | 300,000 tested, 0.1% active; in the data active = fluorescence inhibition mostly above about 23%, no sharp cut-off; inactive = mostly below about 17%
3CLpro inhibitor: SARS-CoV 3CLpro protease inhibitors, primary screen, biochemical, quenched FRET; inhibition, % at 6 µM; recombinant SARS-CoV 3CLpro, quenched FRET peptide cleavage; 290,000 tested, 0.14% active; in the data active = inhibition above about 12%
RecA splice inh: Mtb RecA intein splicing inhibitors, primary screen, biochemical, fluorescence, HTS; Protein RecA (Mycobacterium tuberculosis (strain ATCC 25618 / H37Rv)), P9WHJ3; cell-free RecA intein splicing; inhibition, % (no concentration beside the values); 290,000 tested, 0.75% active; AID 2221, 2009; in the data active = inhibition above about 30%
PrPC TRFRET cf: confirmation of inhibitors of cell surface human prion protein, confirmation, cell-based, TR-FRET | 1,500 tested, 65% active | shares compounds with PrPC surface inh | cell surface PrPC level | inhibition, % at 13.8 µM | AID 743200, 2013; in the data active = inhibition above about 25%
LD9 cytotox: cytotoxicity in LD9 cells, cytotoxicity control for cell surface PrPc inhibitor project, cell-based, luminescence, high throughput. shares compounds with PrPC surface inh. luminescence viability. inhibition, % at 13.8 µM. 1,500 tested, 29% active. AID 743201, 2013; in the data active = inhibition above about 9.5%
Numbers stand for hits; - = inactive; . = not tested or not shown. Most compounds without a hit are left out; they make up all but 1.4% or so of the library.

SMILES | PrPC surface inh | PrP UTR inh | BJeLR lethal | Mtb hypoxia rep | 3CLpro inhibitor | RecA splice inh | PrPC TRFRET cf | LD9 cytotox
COCCNc1nc2cc(-c3ccc(F)cc3)sc2c(=O)n1C | - | . | . | . | . | . | . | .
CC1CCN(C(=O)C=Cc2ccc(C(C)(C)C)cc2)CC1 | . | . | . | - | . | . | . | .
Cc1cc(C)n2c(-c3ccccc3Cl)nnc2n1 | 25.0 | - | - | - | - | - | - | -
COc1cc2cnc(CCOC3CCCCO3)cc2cc1OC (stereo not given) | . | . | . | - | . | . | . | .
CCCCC(=O)N(C)c1c(CC)nc2c(OCC3CCCCC3)cccn12 | 31 | . | . | . | . | . | - | -
O=C(Nc1ccc2c(c1)OCO2)c1ccc2sc([C@@H]3O[C@H](CO)[C@@H](O)[C@H]3O)nc2c1 | 25.5 | . | . | . | . | . | - | -
Clc1ccc(-c2ccc(C=NNc3cc(N4CCOCC4)nc(N4CCOCC4)n3)o2)cc1 | . | . | . | - | . | . | . | .
CCN1C(=O)C2C(c3ccc(-c4cccc(Cl)c4)c(OC)c3)N[C@@](C)(C(=O)OC)C2C1=O (stereo not given in full) | . | . | . | - | . | . | . | .
COCCn1c(SCC(=O)Nc2cccc(NC(C)=O)c2)nc2c([nH]c3ccccc32)c1=O | 28.6 | - | - | - | - | - | - | -
CO[C@H]([C@H](C)/C=C/N(C)C=O)[C@@H](C)C(=O)CC[C@H](C)[C@H](O)[C@H](C)[C@H]1OC(=O)/C=C/C(C)=C/C[C@H](O)C[C@@H]2C=CC[C@@H](C[C@H](OC)C(C)(O)[C@@H](OC)C[C@@H](OC)[C@@H]1C)O2 (stereo not given in full) | 47.1 | . | . | . | . | . | 41.8 | 25.1
Cc1cc2ccccc2n1CCNC(=O)C(C)(C)C | 39 | - | - | - | . | - | - | -
O=C(NCC1CCCO1)c1cccc2c1C(=O)c1ccc(N3CCOCC3)cc1S2(=O)=O (stereo not given) | . | . | . | - | . | . | . | .
CCOc1ccc(NC(=O)Nc2ccc(Cc3ccncc3)cc2)cc1 | 33.2 | - | - | - | - | - | 28.7 | -
Cc1cc2nc(N)sc2cc1C | 36 | - | - | - | - | - | - | -
O=C(O)CCSc1ccc2ccccc2n1 | 82.3 | - | - | - | - | - | 88.7 | -
CC1(C)CCC[C@@]2(C)C1CC[C@@]1(C)Oc3ccc(O)cc3CC21 (stereo not given in full) | . | . | . | - | . | . | . | .
Cc1nn(C(C)(C)C)c(C)c1C=NOC(=O)Nc1ccc(Cl)c(Cl)c1 | . | . | . | - | . | . | . | .
CN1OC(Cn2cc(C#N)c(=O)n(C)c2=O)CC1c1ccccc1 (stereo not given) | 25.2 | - | - | - | - | - | - | -
CN1CC2C3C(=O)N(C)C(=O)C3[C@](C)(C1=O)N2C(=O)c1ccc(C(C)(C)C)cc1 (stereo not given in full) | . | . | . | - | . | . | . | .
COc1cc(C(c2c(C)[nH][nH]c2=O)c2c(C)[nH][nH]c2=O)ccc1OC(=O)c1cccc([N+](=O)[O-])c1 | - | - | . | - | - | . | . | .
CC(=O)Nc1ccc(NC2=CC(=O)c3ccccc3C2=O)cc1 | - | - | - | - | - | - | . | .
Cc1cc(Br)cn2c(Cc3cccc(Cl)c3)c(-c3ccco3)nc12 | 37 | . | . | . | . | . | 56 | -
CCn1c2ccccc2c2cc(C=Nn3cn[nH]c3=S)ccc21 | . | . | . | - | . | . | . | .
CC1CCC(=O)N(CC(C)CC#N)CC1 (stereo not given) | . | . | . | - | . | . | . | .
Cc1ccc(C(=O)Nc2nc(C(C)(C)C)cs2)s1 | 43 | - | - | - | - | - | 42 | -
SMILES | PrPC surface inh | PrP UTR inh | BJeLR lethal | Mtb hypoxia rep | 3CLpro inhibitor | RecA splice inh | PrPC TRFRET cf | LD9 cytotox
NS(=O)(=O)c1ccc(CCNC(=O)CSc2ccc3ccccc3c2)cc1 | - | - | - | - | - | - | . | .
Cc1sc2ncnc(Sc3ccccc3C(=O)Nc3ccc(C#N)cc3)c2c1C | - | - | - | - | - | - | . | .
CCc1nnc(NN=Cc2ccccc2F)n1N | . | . | . | - | . | . | . | .
CCOc1ccc(C2c3[nH]c4ccccc4c3CCN2C(=O)Cn2cncn2)cc1 (stereo not given) | 36.6 | - | - | - | - | - | 33.8 | -
O=C(O)CSc1ccc2ccccc2n1 | 57.8 | - | - | . | - | - | 57.6 | -
COc1ccc(S(=O)(=O)N2CCOCC2)cc1C(=O)Nc1ccc(N2CCCCCC2)cc1 | 31 | - | . | . | . | . | 30 | -
Cc1ccc2c(c1)[C@H]1[C@H](CO2)[C@H](c2ccccc2)[C@]2(C)C(=O)Nc3cc(F)c(F)cc3C(=O)N12 | 29 | - | . | . | . | . | - | -
CCN(CC)C(=O)CSC1=N/C(=C/c2ccco2)C(=O)N1c1ccc(OC)c(Cl)c1 | - | - | - | . | - | - | . | .
O=C1C(=O)N(CCCn2ccnc2)C(c2ccc(Cl)cc2)/C1=C(\O)c1ccc2c(c1)OCCO2 (stereo not given) | 32 | - | - | - | - | - | - | -
O=C(Cc1cc(=O)[nH][nH]1)NN=C/C(Cl)=C/c1ccccc1 | . | . | . | - | . | . | . | .
CCC(=O)NCCn1c(C)cc2ccccc21 | . | - | - | - | - | - | . | .
O=c1[nH]c(=O)n(Cc2ccco2)c2c1C(C(F)(F)F)(C(F)(F)F)N=C(CCc1ccccc1)N2 | 56 | . | - | - | - | - | 72 | -
Cc1ccccc1C(=O)OC1C(Cc2ccccc2)NS(=O)(=O)C2CC3C=C[C@]12O3 (stereo not given in full) | . | . | . | - | . | . | . | .
CC(=O)N1N=C(c2ccco2)CC1c1cccs1 (stereo not given) | - | - | - | - | - | - | . | .
CCN(CC)S(=O)(=O)c1ccc(N2C(=O)CC2(/C=C/c2ccccc2)C(=O)NC2CCCC2)cc1 (stereo not given) | - | - | - | - | - | - | . | .
O=C1C(=O)N(CCCn2ccnc2)C(c2cccc(Br)c2)/C1=C(\O)c1ccc2c(c1)OCCO2 (stereo not given) | 30 | - | - | - | - | - | 43 | -
Cc1cc(C)c(O)c(C(=O)CC2CC(=O)NC(=O)C2)c1 | 71.1 | . | . | . | . | . | 66.0 | 34.4
CCCN1C(=O)c2[nH]nc(-c3cc(Cl)c(C)cc3O)c2C1c1ccc(O)c(OC)c1 (stereo not given) | 26 | - | - | - | - | - | - | -
Cc1c(NC(=S)NN=C/C=C/c2ccc([N+](=O)[O-])cc2)c(=O)n(-c2ccccc2)n1C | . | . | . | - | . | . | . | .
Cc1ccc(C2C(C#N)=C(N)SC(N)=C2C#N)cc1 | 90.8 | - | . | - | - | . | 86.5 | -
Nc1ccc(S(=O)(=O)NNC(=O)C(=O)NNc2ccccc2)cc1 | - | - | - | - | - | - | . | .
COc1ccc2c(c1)c(/C=N/Nc1nc3ccccc3[nH]1)c(C)n2C | 24.8 | - | - | . | - | - | - | 26.6
